The values that follow come from PubChem BioAssay AID488969 (Vanderbilt High Throughput Screening Facility, 2010).

Whole data set: some 110,000 compounds, median “z-score” near -0.1, cut for the highest 2% near 2. Only a selection was taken, and the highest values are over-represented in it overall. Calls of active or inactive are those of the source.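 The calls were made as follows: active = z-score in the third read window above 3 or below -3; inactive = the rest.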

Metabotropic glutamate receptor 8 (Rattus norvegicus), sequence (P70579 whole entry, looked up): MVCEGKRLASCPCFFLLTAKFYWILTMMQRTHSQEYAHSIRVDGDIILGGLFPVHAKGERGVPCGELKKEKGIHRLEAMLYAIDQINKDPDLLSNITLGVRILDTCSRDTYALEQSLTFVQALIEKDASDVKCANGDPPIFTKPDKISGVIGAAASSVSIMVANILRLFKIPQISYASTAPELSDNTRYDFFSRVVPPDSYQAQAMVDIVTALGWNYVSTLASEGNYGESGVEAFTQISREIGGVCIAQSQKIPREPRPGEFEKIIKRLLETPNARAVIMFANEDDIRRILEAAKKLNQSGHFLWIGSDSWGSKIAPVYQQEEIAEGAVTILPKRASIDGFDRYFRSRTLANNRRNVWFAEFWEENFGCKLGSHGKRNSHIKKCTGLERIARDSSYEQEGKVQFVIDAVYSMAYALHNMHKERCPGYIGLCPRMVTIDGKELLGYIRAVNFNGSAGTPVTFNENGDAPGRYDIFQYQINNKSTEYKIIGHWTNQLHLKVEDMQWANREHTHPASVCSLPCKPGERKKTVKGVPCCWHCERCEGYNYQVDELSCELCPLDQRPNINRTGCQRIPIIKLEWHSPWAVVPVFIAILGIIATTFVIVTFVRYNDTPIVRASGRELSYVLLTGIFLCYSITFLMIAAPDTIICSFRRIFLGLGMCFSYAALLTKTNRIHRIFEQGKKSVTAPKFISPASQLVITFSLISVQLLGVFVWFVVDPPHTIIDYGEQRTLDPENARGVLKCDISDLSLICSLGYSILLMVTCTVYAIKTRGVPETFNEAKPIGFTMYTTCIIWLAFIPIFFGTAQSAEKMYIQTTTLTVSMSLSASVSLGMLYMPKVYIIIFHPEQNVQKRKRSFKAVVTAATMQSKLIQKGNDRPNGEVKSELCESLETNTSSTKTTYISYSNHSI

The test addresses Metabotropic glutamate receptor 8 (Rattus norvegicus) (UniProt P70579). As to the kind of experiment: mGluR8 Gi/Go-coupled signaling modulation – cell-based, rat, thallium flux, HTS, primary screen (AID 488969). The following applies: HEK293 rat mGluR8, GIRK (G protein-gated inwardly rectifying potassium channel) thallium flux, FluoZin2; at 10 µM; stronger effect = higher value; submaximal glutamate (EC20) added with thallium.
`COCCCNC(=O)/C(=C\c1cccn1C)NC(=O)c1cccs1` gave a z-score of 0.0671.
Take `Fc1ccc(CNC(=S)Nc2ccc(Cl)cc2Cl)cc1`: the z-score was 0.134.
As for `CCOC(=O)C1=C(O)/C(=C\c2cccc(OC)c2)N=C1C`, the figure is -0.194; as for `CC1CC(C)(C)Nc2ccc(OC(=O)c3ccco3)cc21` (stereo not given), 2.2; as for `CCOC(=O)c1ccc(COC(=O)c2nonc2N)cc1`, -0.0847.
Next, `Cc1cccnc1NC(=O)C1CCCN(S(=O)(=O)c2ccc3c(c2)oc(=O)n3C)C1` (stereo not given): 0.166; `COc1ccc(Nc2ncnc3c2cnn3Cc2ccccc2)cc1`: -1.73.
`Cc1cc(C)c2c(=O)n(CC(=O)N3CCC(N4CCCCC4)CC3)sc2n1` had a z-score of -0.421.
As for `CCOC(=O)c1c(C)n(C)c2ccc(OCC(O)CN(CC)CC)cc12` (stereo not given), the figure is 0.554; as for `CCOc1cc(CNCc2ccccn2)ccc1OCC(=O)NC1CCCCC1`, -0.535.
As for `CCOC(=O)c1cc(CC)sc1NC(=O)c1ccc(N2C(=O)CCC2=O)cc1`, the figure is -0.383.
As for `CC(=O)Cc1nsc(NC(=O)c2cc(-c3ccc(Cl)c(Cl)c3)oc2C)n1`, the figure is -0.22.
`C=CCN(CC=C)C(=S)NC(=O)c1ccc(OC)c(Br)c1`: the z-score was 15.4 (active).
In the case of `Cn1cc(CCC(=O)NCc2ccc3c(c2)OCO3)c2ccccc21`, the z-score was 3.75 (active).
Next, `Cc1ccccc1OCCCC(=O)Nc1nccs1`: 2.49; `Cc1cc(NC(=O)c2cnc3ccccn3c2=O)no1`: -0.108.
Next, `Cn1c(=O)c2c(ncn2CC(=O)N/N=C/c2ccco2)n(C)c1=O`: 1.59.
Next, `CCCCC(=O)NC(=S)NNC(=O)CC#N`: -0.265.
For `O=C(c1ccc(OCC2CCCO2)cc1)N1CCN(c2ccccc2)CC1` (stereo not given), the z-score amounted to -0.525.
Regarding `CCn1c(=NC(=O)CSC(C)=O)sc2cc(F)ccc21`, the z-score was 0.658.
Next, `O=C(NCCC1=CCCCC1)C(=O)NCc1ccccc1`: -0.143.
Next, `N#CC1=C(N)Oc2cc(O)c(C=Nc3ccccc3)cc2C1c1ccccc1` (stereo not given): -0.423.
Next, `CC(=O)Oc1ccc(N(C(C)=O)S(=O)(=O)c2cccs2)cc1`: -0.202.
`Nn1c(Cc2cccc3ccccc23)nnc1SCCOc1ccc(Br)cc1` returned a z-score of -0.185.
As for `CC1=NN(c2ccccc2)C(=O)C1C(=O)c1ccc(Cl)cc1` (stereo not given), the figure is 2.14.
Next, `COc1cc2c(cc1OC)C(C(=O)NCCN1CCOCC1)C1c3ccccc3CCN1C2=O` (stereo not given): -1.12.
As for `COc1cc2c(=O)n(Cc3ccccc3)c(=O)n(CC(=O)NCCc3ccccc3)c2cc1OC`, the figure is -0.669; as for `COc1ccc(NC(=S)N2CCN(C/C=C/c3ccccc3)CC2)cc1`, -0.821; as for `CCn1c(-c2c[nH]c3ccccc23)n[nH]c1=S`, -0.0356.
Compound `CC(=O)c1ccc(NC2CC(O)C(O)CO2)cc1` (stereo not given) came in with a z-score of 2.32.
As for `c1ccc(Cc2nnc(-c3ccccc3)o2)cc1`, the figure is 10.4 (active); as for `CC12CCC(C(=O)N(CSC(=S)N/N=C\c3ccccc3O)C1=O)C2(C)C` (stereo not given), 5.76 (active).
Next, `CCn1c(SCc2ccc([N+](=O)[O-])cc2)nnc1C(C)NC(=O)c1ccc(C)cc1` (stereo not given): -0.256; `Cc1ccc(C(=O)OCC(=O)N2CC(=O)Nc3ccccc32)s1`: 0.331.
As for `Cc1ccc(C)c(NC(=S)N=Nc2c(O)n(C)c3ccc(S(=O)(=O)N4CCOCC4)cc23)c1`, the figure is 4.13 (active).
The compound `S=C(Nc1ccccc1)Nc1ccc(Cl)cc1Cl` registered a z-score of 1.43.
Next, `CSc1nc(-c2ccccc2)nc(SC)c1C(C)=O`: -0.493.
Next, `Cc1ccc(-c2nnc3n2CCCCC3)cc1`: 0.0634; `O=C(CCS(=O)(=O)Cc1ccccc1)N1CCc2ccccc2C1`: -0.136; `O=C(Cn1ccc2ccccc2c1=O)N1CCN(Cc2ccc3c(c2)OCO3)CC1`: 0.477.
As for `Cc1ccccc1OCC(=O)NC(=S)Nc1ccc(N2CCOCC2)c(Cl)c1`, the figure is 0.328.
With `CCOc1cc(C2NN=C(c3ccc(C)cc3)S2)ccc1O` (stereo not given), the z-score is 8.33 (active).
As for `O=C(c1ccccc1NS(=O)(=O)c1cccs1)N1CCCC1`, the figure is 0.676; as for `CCOc1ccccc1C(=O)N[C@H](C(=O)Nc1nc2c(s1)CCCC2)C(C)C`, 0.39.
Next, `COc1ccc(-n2c(C)cc(C(=O)CN3C(=O)c4ccccc4C3=O)c2C)cc1`: 0.595; `O=C(Nc1ccc(N2CCCCC2)c(Cl)c1)c1ccc2c(c1)OCCO2`: -0.282.
`O=C(O)CCN1C(=O)/C(=C/c2ccc(-c3nc4ccccc4s3)o2)SC1=S` displayed a z-score of 1.83.
As for `COC(=O)NCc1ccc(S(=O)(=O)N2CCOCC2)cc1`, the figure is 0.235; as for `O=C1CC(N2CCN(Cc3ccccc3)CC2)C(=O)N1c1ccc2c(c1)OCCO2` (stereo not given), -0.057.
As for `CC(=O)c1cccc(NC(=O)COC(=O)c2cccc(N3C(=O)c4ccccc4C3=O)c2)c1`, the figure is 0.155.
Next, `C=CCN(C(C)=O)C1CC(=O)N(c2ccc(OCCC)cc2)C1=O` (stereo not given): -0.00882; `CCCn1nnc(NC(=O)c2ccc(Cl)cc2Cl)n1`: -0.0896; `CCOC(=O)Cc1csc(NC(=O)C2C3C=CC(C3)C2C(=O)O)n1` (stereo not given): -0.0933.
With `Cc1ccc(NC(=O)CC(O)(C(F)(F)F)C(F)(F)F)cc1`, the z-score was -0.185.
Next, `O=C(NC(=S)Nc1ccc(N2CCOCC2)cc1)c1ccc2c(c1)OCCO2`: 0.0862; `Cc1cccc(C(=O)NC(=S)Nc2ccc(S(=O)(=O)N(C)c3ccccc3)cc2)c1`: 1.39.
Turning to `O=S(=O)(Nc1ccccc1N1CCCCC1)c1ccc(Cl)s1`, the z-score was 3.45 (active).
In turn, `COC(=O)Nc1sc2c(c1C(=O)N1CCOCC1)CCC(C)C2` (stereo not given) displayed a z-score of 0.0522.
As for `O=C(CSc1nc2cc(Cl)ccc2c(=O)n1Cc1ccco1)Nc1ccc(S(=O)(=O)N2CCOCC2)cc1`, the figure is 2.05; as for `O=C1OC2(CCCCC2)OC(=O)C1=CNc1nc2ccccc2s1`, 8.02 (active).
Compound `CC1=C(C(=O)NCc2ccccc2)C(c2ccccc2OCC(N)=O)NC(=O)N1` (stereo not given) registered a z-score of 0.226.
Next, `O=C(O)C1C2C=CC(C2)C1C(=O)NCCc1cccc(Cl)c1` (stereo not given): 6.03 (active); `Cn1nnc(NC(=O)c2ccc3ccccc3c2)n1`: -1.31; `CCNC(=S)N/N=C(\C)c1cccc([N+](=O)[O-])c1`: 0.559.
Next, `Cc1nn(CC(=O)Nc2cc(S(=O)(=O)N(C)C)ccc2Cl)c(C)c1[N+](=O)[O-]`: 0.164.
`NC(=O)CSc1ncnc2c1cnn2Cc1ccccc1`: the z-score is 4.34 (active).
As for `Cc1cc(C(F)(F)F)nn1Cc1n[nH]c(=S)n1-c1cccc(Cl)c1`, the figure is -0.0907; as for `CCCCn1c(Nc2ccccc2)nc2ccccc21`, 0.15; as for `C=C(C)CN=C1SC(C(=O)Nc2sc3c(c2C(=O)OC)CCC3)C(N)=C1C(N)=O` (stereo not given), 0.236.
As for `Cc1ccccc1N1CCN(C(=O)CCN2C(=O)c3ccccc3C2=O)CC1`, the figure is -0.36.
On to `COc1ccc(OCC(=O)NC(=S)N2CCCc3ccccc32)cc1`, for which the z-score is 1.72.
As to `COc1ccc(CC(=O)O/N=C(\N)Cc2cccc3ccccc23)cc1OC`, the z-score came out at -0.317.
`CC(C)OC(=O)CC12CN(C)CC(CC(=O)OC(C)C)(CN(C)C1)C2=O` came in with a z-score of 0.458.
Take `O=C(NC(=S)N1CCN(c2c(Cl)cccc2[N+](=O)[O-])CC1)c1cccs1`: the z-score was -4.63 (active).
Next, `COc1cccc(C(c2nnnn2CCc2ccccc2)N2CCN(c3ccccc3)CC2)c1OC` (stereo not given): -0.689; `Cn1c(C23CC4CC(CC(C4)C2)C3)n[nH]c1=S`: 0.216.
As for `Cc1ccc(/C=C/C(=O)c2ccccc(=O)c2O)cc1C`, the figure is 5.65 (active).
Next, `COc1cccc(NC(=O)CC2COc3ccccc3O2)c1` (stereo not given): 5.36 (active); `CCOC(=O)CC1=C(C(=O)OCC)C(c2cccs2)C(C#N)=C(N)O1` (stereo not given): 3.6 (active); `Cc1cccc(N2CCN(C(=O)c3ccoc3C)CC2)c1C`: -0.311.
For `C=CCN1C(=O)C2C(C(=O)NC3CCCCC3)C3C=CC2(O3)C1C(=O)NC1CCCC1` (stereo not given), the z-score stood at -0.014.
Next, `COc1ccc(OC(C)C(=O)N2CCC(C)CC2)cc1` (stereo not given): 0.926.
Next, `CCN(CC)c1ccc2cc(-c3nnc(-c4ccncc4)o3)c(=O)oc2c1`: -1.17; `CCOC(=O)c1c(CN2CCN(Cc3ccccc3)CC2)n(C)c2cc(Br)c(OC)cc12`: 0.132.
As for `S=C(NCCN1CCOCC1)N/N=C/c1ccccc1`, the figure is 0.728; as for `CCOc1cccc(C(=O)Nc2ccc3oc(Cc4ccc(Cl)cc4)nc3c2)c1`, -0.351.
Take `Cc1ccc(C)c(-n2[nH]c3c4c(ccc3c2=O)C(=O)c2ccccc2C4=O)c1`: the z-score was 0.0628.
Next, `Cc1cccc(C)c1OCC(=O)N/N=C/c1cccn1C`: -0.372.
With `Cn1ncc(Br)c1C(=O)OCC(=O)Nc1nc(-c2ccccc2)cs1`, the z-score is -0.654.
For `COc1cc2cc3c(N)c(C(=O)Nc4sc(C)c(C)c4C#N)sc3nc2cc1OC`, the z-score worked out at 0.0438.
Next, `CCOC(=O)N1CCN(C(=O)c2ccc3c(=O)n(Cc4ccc(Cl)cc4)c(=S)[nH]c3c2)CC1`: 0.798.
Next, `COc1ccc(OC)c(N2Cc3cc(C)c(C)cc3C2)c1`: 0.286.
As for `O=C(NC(=S)Nc1ccc2c(c1)OCO2)c1ccccc1`, the figure is 3.25 (active); as for `O=C(COC(=O)CCC1CCCC1)Nc1ccccc1Sc1ccccc1`, -0.2.
For `COc1ccccc1NC(=O)c1sc2nc(-c3ccco3)ccc2c1N`, the z-score worked out at 0.132.
Next, `CCOc1ccc(N=CC2=C(O)CC(C)(C)CC2=O)cc1`: 0.649; `C/C(=N\NC(=S)NCCc1ccccc1)c1ccc(C)cc1`: 1.67.
Next, `Cc1ccc(C2c3c(oc4ccc(Cl)cc4c3=O)C(=O)N2CCCN2CCOCC2)o1` (stereo not given): 3.95 (active); `C=CCn1c(SCC(=O)NC)nc2sc3c(c2c1=O)CCC3`: -0.523.
Next, `CCOC(=O)C1=C(C)NC(=O)NC1c1cccc(O)c1` (stereo not given): -0.126.
With `CC1CCN(CCCNC(=O)c2ccc(CSCc3cccc(Cl)c3)o2)CC1`, the z-score is 0.509.
As for `CCCC(=O)O[C@@H]1C[C@@H](C)N(C(=O)c2ccccc2)c2ccc(C)cc21`, the figure is -0.411; as for `N/C(=N\OC(=O)c1cccc(Br)c1)c1ccc(Br)cc1`, -0.325.
As for `Cc1ccc(C)c(OCC(=O)N/N=C/c2c(C)nn(-c3ccccc3)c2Cl)c1C`, the figure is -0.185; as for `O=C(COc1ccccc1F)N1c2ccccc2CCc2ccccc21`, -0.375; as for `CCOc1ccccc1OCCCC(=O)Nc1sccc1C(N)=O`, 0.813.
As for `Cn1c(=O)cc(OCCCC(=O)NCc2ccc3c(c2)OCO3)c2ccccc21`, the figure is 8.84 (active); as for `CCCSc1nc2sc3c(c2c(=O)[nH]1)CCN(Cc1ccccc1)C3`, 3.04 (active).
Compound `Cc1cccc(NC(=O)c2sc(Cl)nc2C)c1C` had a z-score of 0.181.
Take `COc1ccc(C)cc1S(=O)(=O)N(C)CC(=O)NC1CCCC1`: the z-score was -0.639.
